Results: ChEMBL document CHEMBL5598561, “ASAP - In vitro binding kinetics” (2024)

Biological target: Nonstructural protein 3 (Zika virus) (UniProt A0A024AXB9)
Details: PRVABC59, Concentration 10.0 uM

Nonstructural protein 3 (Zika virus), sequence (A0A024AXB9 as listed by the source): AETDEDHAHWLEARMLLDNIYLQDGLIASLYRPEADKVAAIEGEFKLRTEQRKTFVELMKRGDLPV

Compound `CN1Cc2ccc(NC(=O)c3cc(Cl)cc4[nH]ncc34)cc2C1` has a pKD (Immobilization level 10000.0 pg/mm2, Rmax 20.0 pg/mm2, ka 391825.056 M-1s-1, kd 0.668 1/s) of 5.77, a pKD (Immobilization level 12000.0 pg/mm2, Rmax 38.0 pg/mm2, ka 177362.143 M-1s-1, kd 0.381 1/s) of 5.67 and a pKD (Immobilization level 13000.0 pg/mm2, Rmax 24.0 pg/mm2, ka 298987.187 M-1s-1, kd 0.52 1/s) of 5.76.

Compound `O=C(Nc1ccc2c(c1)CNC2)c1cc(Br)cc2[nH]c([C@H]3CCOC3)nc12` has a pKD (Immobilization level 10000.0 pg/mm2, Rmax 19.0 pg/mm2, ka 727525.444 M-1s-1, kd 0.791 1/s) of 5.96, a pKD (Immobilization level 12000.0 pg/mm2, Rmax 41.0 pg/mm2, ka 451126.44 M-1s-1, kd 0.431 1/s) of 6.02 and a pKD (Immobilization level 13000.0 pg/mm2, Rmax 27.0 pg/mm2, ka 652953.753 M-1s-1, kd 0.609 1/s) of 6.03.

`O=C(Nc1ccc2c(c1)CNC2)c1cc(Cl)ccc1SC1CCCC1` was tested, and the pKD (Immobilization level 10000.0 pg/mm2, Rmax 23.0 pg/mm2, ka 575465.756 M-1s-1, kd 3.5 1/s) was 5.22, the pKD (Immobilization level 12000.0 pg/mm2, Rmax 62.0 pg/mm2, ka 231361.37 M-1s-1, kd 1.925 1/s) was 5.08 and the pKD (Immobilization level 13000.0 pg/mm2, Rmax 43.0 pg/mm2, ka 253243.383 M-1s-1, kd 2.083 1/s) was 5.08.

In the case of `Cn1nc(C(=O)Nc2ccc3c(c2)CNC3)c2cc(Br)ccc21`, the pKD (Immobilization level 3900.0 pg/mm2, Rmax 7.0 pg/mm2, ka 186374.339 M-1s-1, kd 1.611 1/s) is reported as 5.06, the pKD (Immobilization level 4900.0 pg/mm2, Rmax 17.0 pg/mm2, ka 132352.529 M-1s-1, kd 1.379 1/s) is reported as 4.98 and the pKD (Immobilization level 5500.0 pg/mm2, Rmax 22.0 pg/mm2, ka 128273.344 M-1s-1, kd 1.393 1/s) is reported as 4.96.

In the case of `N#C[C@]1(Nc2ccc3c(c2)CNC3)C(=O)Nc2ccc(Cl)cc21`, the pKD (Immobilization level 10000.0 pg/mm2, Rmax 25.0 pg/mm2, ka 264211.625 M-1s-1, kd 1.585 1/s) is reported as 5.22, the pKD (Immobilization level 12000.0 pg/mm2, Rmax 32.0 pg/mm2, ka 105814.14 M-1s-1, kd 0.856 1/s) is reported as 5.09 and the pKD (Immobilization level 13000.0 pg/mm2, Rmax 39.0 pg/mm2, ka 121808.508 M-1s-1, kd 1.295 1/s) is reported as 4.97.

With `O=C(NCc1ccc(F)cc1)[C@H](Nc1ccc2c(c1)CNC2)c1cc(Cl)cc2[nH]ncc12` the pKD (Immobilization level 10000.0 pg/mm2, Rmax 51.0 pg/mm2, ka 449498.965 M-1s-1, kd 0.143 1/s) was 6.5, the pKD (Immobilization level 12000.0 pg/mm2, Rmax 66.0 pg/mm2, ka 240349.747 M-1s-1, kd 0.114 1/s) was 6.32 and the pKD (Immobilization level 13000.0 pg/mm2, Rmax 64.0 pg/mm2, ka 328786.628 M-1s-1, kd 0.139 1/s) was 6.37.

`Cc1ccc(C(=O)Nc2ccc3c(c2)CNC3)c2[nH]ncc12` was tested, and the pKD (Immobilization level 10000.0 pg/mm2, Rmax 28.0 pg/mm2, ka 287009.784 M-1s-1, kd 5.44 1/s) was 4.72, the pKD (Immobilization level 12000.0 pg/mm2, Rmax 65.0 pg/mm2, ka 163548.417 M-1s-1, kd 3.844 1/s) was 4.63 and the pKD (Immobilization level 13000.0 pg/mm2, Rmax 48.0 pg/mm2, ka 218448.051 M-1s-1, kd 4.78 1/s) was 4.66.

`O=C(Nc1ccc([C@H]2CCNC2)cc1)c1cc(Cl)cc2[nH]ncc12` showed a pKD (Immobilization level 10000.0 pg/mm2, Rmax 36.0 pg/mm2, ka 266986.751 M-1s-1, kd 3.172 1/s) of 4.92, a pKD (Immobilization level 12000.0 pg/mm2, Rmax 43.0 pg/mm2, ka 228557.467 M-1s-1, kd 2.265 1/s) of 5 and a pKD (Immobilization level 13000.0 pg/mm2, Rmax 32.0 pg/mm2, ka 486506.686 M-1s-1, kd 3.313 1/s) of 5.17.

`NS(=O)(=O)c1cc(Cl)cc(C(=O)Nc2ccc3c(c2)CNC3)c1` showed a pKD (Immobilization level 10000.0 pg/mm2, Rmax 26.0 pg/mm2, ka 224016.174 M-1s-1, kd 2.677 1/s) of 4.92, a pKD (Immobilization level 12000.0 pg/mm2, Rmax 52.0 pg/mm2, ka 213819.19 M-1s-1, kd 1.773 1/s) of 5.08 and a pKD (Immobilization level 13000.0 pg/mm2, Rmax 31.0 pg/mm2, ka 267165.084 M-1s-1, kd 2.041 1/s) of 5.12.

For `O=C(NCC(F)F)[C@H](Nc1ccc2c(c1)CNC2)c1cc(Cl)cc(C2CC2)c1`, the pKD (Immobilization level 10000.0 pg/mm2, Rmax 47.0 pg/mm2, ka 474542.901 M-1s-1, kd 0.05 1/s) was 6.97, the pKD (Immobilization level 12000.0 pg/mm2, Rmax 82.0 pg/mm2, ka 199001.376 M-1s-1, kd 0.068 1/s) was 6.46 and the pKD (Immobilization level 13000.0 pg/mm2, Rmax 74.0 pg/mm2, ka 337297.719 M-1s-1, kd 0.055 1/s) was 6.78.

Compound `N#C[C@H](Nc1ccc2c(c1)CNC2)c1cccc2[nH]ncc12` has a pKD (Immobilization level 10000.0 pg/mm2, Rmax 24.0 pg/mm2, ka 92252.014 M-1s-1, kd 0.378 1/s) of 5.39, a pKD (Immobilization level 12000.0 pg/mm2, Rmax 16.0 pg/mm2, ka 78971.5 M-1s-1, kd 0.214 1/s) of 5.57 and a pKD (Immobilization level 13000.0 pg/mm2, Rmax 22.0 pg/mm2, ka 80847.64 M-1s-1, kd 0.299 1/s) of 5.43.

Work on `Cn1cc(CCc2nc3c(C(=O)Nc4ccc5c(c4)CNC5)cc(Cl)cc3[nH]2)cn1` yielded a pKD (Immobilization level 10000.0 pg/mm2, Rmax 29.0 pg/mm2, ka 162831.43 M-1s-1, kd 0.539 1/s) of 5.48, a pKD (Immobilization level 12000.0 pg/mm2, Rmax 67.0 pg/mm2, ka 60654.253 M-1s-1, kd 0.241 1/s) of 5.4 and a pKD (Immobilization level 13000.0 pg/mm2, Rmax 46.0 pg/mm2, ka 118753.092 M-1s-1, kd 0.416 1/s) of 5.46.

For `O=C(Nc1ccc2c(c1)CCNCC2)c1cc(Cl)cc2[nH]ncc12`, the pKD (Immobilization level 3900.0 pg/mm2, Rmax 28.0 pg/mm2, ka 176787.489 M-1s-1, kd 0.385 1/s) was 5.66, the pKD (Immobilization level 4900.0 pg/mm2, Rmax 58.0 pg/mm2, ka 81779.894 M-1s-1, kd 0.366 1/s) was 5.35 and the pKD (Immobilization level 5500.0 pg/mm2, Rmax 55.0 pg/mm2, ka 98394.506 M-1s-1, kd 0.363 1/s) was 5.43. The pKD (Immobilization level 10000.0 pg/mm2, Rmax 51.0 pg/mm2, ka 117713.558 M-1s-1, kd 0.472 1/s) was 5.4, the pKD (Immobilization level 12000.0 pg/mm2, Rmax 47.0 pg/mm2, ka 102680.383 M-1s-1, kd 0.29 1/s) was 5.55 and the pKD (Immobilization level 13000.0 pg/mm2, Rmax 85.0 pg/mm2, ka 77805.794 M-1s-1, kd 0.391 1/s) was 5.3.

`O=C1NCc2c1cccc2C(=O)Nc1ccc2c(c1)CNC2` gave a pKD (Immobilization level 3900.0 pg/mm2, Rmax 18.0 pg/mm2, ka 393715.885 M-1s-1, kd 4.071 1/s) of 4.99, a pKD (Immobilization level 4900.0 pg/mm2, Rmax 15.0 pg/mm2, ka 235814.335 M-1s-1, kd 2.807 1/s) of 4.92 and a pKD (Immobilization level 5500.0 pg/mm2, Rmax 18.0 pg/mm2, ka 357121.96 M-1s-1, kd 4.231 1/s) of 4.93. It also gave a pKD (Immobilization level 12000.0 pg/mm2, ka 172299.161 M-1s-1, kd 1.476 1/s) of 5.07 and a pKD (Immobilization level 13000.0 pg/mm2, Rmax 19.0 pg/mm2, ka 18937.32 M-1s-1, kd 1.323 1/s) of 4.16.
